These results are taken from PubChem BioAssay (NCATS).

SMILES strings stand for the structures. “And” between values parts separate entries of the source, which are not always exact repeats. Equal entries are not always repeated. Inconclusive results are not listed. The source made the active and inactive calls. Unless noted, calls come from the whole dose curve; as a rule, active = well fitted curve in the direction sought with a large enough effect; inconclusive = small, poorly fitted or top-dose-only effect, or another doubt; inactive = no such curve, though single readings can be large; an effect the other way counts as inactive or inconclusive.

A short description of assay [1]: qHTS Assay for Identifying Gametocytocidal Compounds (AID 743244).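 Note: % is set by controls: 0 for no effect and ±100 for the full control effect; actives lower the fluorescent signal which means gametocytes are killed.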 As to conditions: P. falciparum 3D7 stage III-V gametocytes, alamarBlue, 72 h; max response: stronger effect = lower value. A digest of the protocol: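 A resazurin-based viability read-out was applied to mature P. falciparum gametocytes: 72 h compound treatment, then 24 h dye incubation, with falling fluorescence signalling gametocytocidal effect.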

A short description of assay [2]: qHTS profiling for inhibitors of Plasmodium falciparum (3D7) proliferation (AID 743322; call rule not given here;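 note: infected erythrocytes exposed to compound for 72 h before lysis; 100% = DMSO vehicle wells and 0% = 0.29 µM artemisinin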). As to conditions: P. falciparum 3D7 proliferation; at 28.7 µM (top of the series) unless noted. The essentials: (§1)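 Parasite DNA was quantified by SYBR Green I fluorescence (ex 485, em 535 nm) after overnight lysis in saponin/Triton buffer at room temperature. Cultures at 0.3% parasitemia and 2.5% hematocrit were first exposed to compound for 72 h at 37 C; signals were normalised to artemisinin (0.29 uM) and vehicle wells.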
A general note: Quantitative high-throughput screening tests each substance at several concentrations.

A short description of assay [3]: qHTS profiling for inhibitors of Plasmodium falciparum (DD2) proliferation (AID 743323; call rule not given here). To be noted: lower = more inhibition; at 28.7 µM (top of the series) unless noted. The essentials: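 Parasite proliferation measured via DNA-dye fluorescence, as uninfected erythrocytes lack DNA. Cultures at 0.3% parasitemia and 2.5% hematocrit incubated 72 h with compound; signal scaled between vehicle and 0.29 uM artemisinin wells.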

A short description of assay [4]: qHTS profiling for inhibitors of Plasmodium falciparum (HB3) proliferation (AID 743324).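 Note: 100% = DMSO vehicle wells and 0% = artemisinin-treated control wells.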 As to conditions: Plasmodium falciparum HB3 blood-stage proliferation; at 28.7 µM (top of the series) unless noted. A digest of the protocol: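 SYBR Green fluorescence (485 ex/535 em) of lysed cultures, incubated overnight at room temperature in the dark, quantifies parasite DNA. Infected erythrocytes at 0.3% parasitemia and 2.5% hematocrit were exposed 72 h; values normalized to DMSO and 0.29 uM artemisinin controls.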

A short description of assay [5]: qHTS profiling of the MIPE4 collection as inhibitors of Plasmodium falciparum (3D7) proliferation (AID 743344; call rule not given here). As to conditions: P. falciparum 3D7 in erythrocytes, SYBR Green DNA fluorescence, 72 h; at 28.5 µM (top of the series) unless noted. A digest of the protocol: as §1
Assay [6] in a line: qHTS profiling of the MIPE4 collection as inhibitors of Plasmodium falciparum (DD2) proliferation (AID 743345; call rule not given here). To be noted: P. falciparum Dd2 in erythrocytes, SYBR Green DNA, 72 h; at 28.5 µM (top of the series) unless noted. A digest of the protocol: as §1
The nature of assay [7]: qHTS profiling of the MIPE4 collection as inhibitors of Plasmodium falciparum (DD2) proliferation (Rep 2) (AID 743346; call rule not given here). As to conditions: P. falciparum Dd2 in erythrocytes, SYBR Green DNA, 72 h; at 28.5 µM (top of the series) unless noted. A digest of the protocol:
as §1

Assay [8] in a line: qHTS profiling of the MIPE4 collection as inhibitors of Plasmodium falciparum (HB3) proliferation (AID 743347; call rule not given here;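 note: plate controls were DMSO vehicle wells for no effect and artemisinin wells for full effect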). As to conditions: P. falciparum HB3 in erythrocytes, SYBR Green DNA, 72 h; at 28.5 µM (top of the series) unless noted. The essentials:
as §1

Assay [9] is described as follows: High-throughput drug toxicity screening in the BPDCN cell line Gen2.2 (AID 1224824; call rule not given here;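 note: cells exposed to compounds for 48 h before reading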). As to conditions: Gen2.2 BPDCN cells; at 45.8 µM (top of the series) unless noted. A digest of the protocol: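 Gen2.2 cells (500/well) in phenol red-free RPMI with 10% FBS were exposed to compounds for 48 h at 37 °C, 5% CO2. Viability was read by CellTiter-Glo luminescence and normalized to DMSO (100%) and 9.2 uM bortezomib (0%).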

Assay [10] can be described thus: High-throughput drug toxicity screening in the BPDCN cell line Cal-1 (AID 1224825; call rule not given here). As to conditions: Cal-1 BPDCN cell viability, qHTS; at 45.8 µM (top of the series) unless noted. A digest of the protocol: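 Percent activity derived from CellTiter-Glo luminescence, scaling DMSO to 100% and 9.2 uM final bortezomib to 0%. BPDCN Cal-1 cells (500/well, RPMI plus 10% FBS) incubated with compounds 48 hours at 37C before reading.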

The nature of assay [11]: qHTS assay for measurement of the activity of small molecule inhibitors on Zika virus induced Caspase-3 activity in human iPSC derived neural progenitor cells (hNPCs) (AID 1224857). Note: % of control where 0% means no effect; nearly all actives have a fitted effect of over 65% in size. The essentials:
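Quantitative HTS format: human iPSC neural progenitors, 1 h compound pretreatment, ZIKV 2 FFU/cell for 6 h at 37 C. Percent inhibition derived from luminescent caspase-3/7 signal between uninfected and infected controls.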

The nature of assay [12]: qHTS assay for measurement of the activity of small molecule inhibitors on Zika virus induced Caspase-3 activity in human astrocytoma cells (AID 1224859).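 Note: plate controls were ZIKV-infected untreated cells for no effect and uninfected cells for full effect.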 A digest of the protocol: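 Readout is luminescence from Caspase-Glo 3/7 added after a 6 h ZIKV infection (2 FFU/cell) of compound-pretreated (1 h) SNB-19 cells; data expressed as % inhibition versus uninfected and infected wells.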

Assay [13] in a line: qHTS Screen of the MIPE 4.0 Collection Against Ewings Sarcoma (RDES) (AID 1259252). Note: nearly all actives have a fitted effect of over 35% in size. Note: potency is the fitted concentration of half-maximal effect. The essentials: (§2)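 After a 4 h attachment period in RPMI/5% FBS, cells were pin-dosed with test compounds; DMSO served as negative and 9.2 uM bortezomib (final) as positive control. Luminescent CellTiter-Glo signal at 48 h defined viability.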
Assay [14] can be described thus: qHTS Screen of the MIPE 4.0 Collection Against Ewings Sarcoma (TC71) (AID 1259253). Note: nearly all actives have a fitted effect of over 40% in size. Note: potency is the fitted concentration of half-maximal effect. A digest of the protocol: as §2
Assay [15] can be described thus: qHTS Screen of the MIPE 4.0 Collection Against Ewings Sarcoma (EW8) (AID 1259255).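 For viability: 100% = DMSO-treated cells and 0% = medium-only wells without cells.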 Note: nearly all actives have a fitted effect of over 35% in size. Note: potency is the fitted concentration of half-maximal effect. A digest of the protocol: as §2
In assay [16] the target is Hexokinase-4 (Homo sapiens) + Glucokinase regulatory protein (Homo sapiens) (UniProt P35557+Q14397). The assay can be described thus: qHTS assay for inhibitors of recombinant human GCK-GKRP interaction: HTRF assay (AID 743207).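 Note: 0% = DMSO with GCK present and -100% = DMSO wells lacking GCK.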 A digest of the protocol: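 GST-GCK and FLAG-GKRP (5 nM each) were combined with 2 uM S6P in pH 7.1 Hepes/MgCl2/KCl/DTT buffer, then compound and anti-FLAG XL665/anti-GST K antibodies were added. After 60 min at room temperature, HTRF 665/615 nm emission was read.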

A short description of assay [17]: qHTS assay for cell viability of HEK293 cells (AID 743288). Note: % is set by controls: 0 for no effect and ±100 for the full control effect; nearly all actives have a fitted effect of over 50% in size. To be noted: ATP luminescence (CellTiter-Glo), 18 h; max response: stronger effect = lower value. A digest of the protocol:
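After 18 h compound exposure at 37 C, parental HEK293 cells (2,000/well) are lysed with CellTiter-Glo and luminescence is read following 30 min at room temperature.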

Sequence of Hexokinase-4 (Homo sapiens) + Glucokinase regulatory protein (Homo sapiens) (P35557 whole entry, looked up): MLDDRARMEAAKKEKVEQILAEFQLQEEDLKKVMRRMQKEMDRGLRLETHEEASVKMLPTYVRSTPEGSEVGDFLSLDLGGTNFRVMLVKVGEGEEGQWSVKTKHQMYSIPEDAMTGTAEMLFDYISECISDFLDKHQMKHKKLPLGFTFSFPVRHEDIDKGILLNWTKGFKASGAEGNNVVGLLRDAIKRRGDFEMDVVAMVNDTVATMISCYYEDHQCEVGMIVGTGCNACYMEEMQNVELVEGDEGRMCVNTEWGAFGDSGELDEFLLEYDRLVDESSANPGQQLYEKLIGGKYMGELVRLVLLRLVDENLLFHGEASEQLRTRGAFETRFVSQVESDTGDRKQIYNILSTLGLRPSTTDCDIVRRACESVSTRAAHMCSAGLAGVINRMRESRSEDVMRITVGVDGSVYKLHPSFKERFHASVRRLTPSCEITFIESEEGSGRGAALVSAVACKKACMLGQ
Sequence of Hexokinase-4 (Homo sapiens) + Glucokinase regulatory protein (Homo sapiens) (Q14397 whole entry, looked up): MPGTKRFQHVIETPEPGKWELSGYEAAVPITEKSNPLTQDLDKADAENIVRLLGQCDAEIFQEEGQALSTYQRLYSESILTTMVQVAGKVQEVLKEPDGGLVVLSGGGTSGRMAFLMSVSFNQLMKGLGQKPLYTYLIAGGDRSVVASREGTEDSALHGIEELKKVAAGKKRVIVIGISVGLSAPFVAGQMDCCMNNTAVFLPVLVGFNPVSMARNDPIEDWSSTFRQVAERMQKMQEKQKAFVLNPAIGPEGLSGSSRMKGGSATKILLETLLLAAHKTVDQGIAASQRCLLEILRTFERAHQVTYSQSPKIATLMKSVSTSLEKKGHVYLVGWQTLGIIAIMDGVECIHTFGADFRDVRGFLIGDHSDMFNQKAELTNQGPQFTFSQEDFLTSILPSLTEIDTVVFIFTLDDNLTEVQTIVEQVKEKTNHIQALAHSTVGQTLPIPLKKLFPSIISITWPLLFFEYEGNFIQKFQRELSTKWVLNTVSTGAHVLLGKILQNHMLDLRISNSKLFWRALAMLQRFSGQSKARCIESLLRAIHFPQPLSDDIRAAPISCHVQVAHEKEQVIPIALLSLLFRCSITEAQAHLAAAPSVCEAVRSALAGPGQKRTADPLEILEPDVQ

Turning to `CS(=O)(=O)Oc1ccc2c(NC(N)=O)c(C(=O)c3ccc(Cl)cc3Cl)oc2c1`, in [1], the max response is 25% (inactive). This molecule displayed a remaining parasite growth % (stronger effect = lower value) in [2] of 75.4%. Moreover, the activity, percent of control in [3] is 83.2%. For the same molecule, the remaining proliferation (% of control), lower = more inhibition in assay [4] worked out at 94.7%. Besides, the parasite growth, % of DMSO control in assay [5] is 49.8%. Moreover, in assay [6], the parasite growth remaining, % of DMSO control (lower = more inhibition) stood at 82.7%. Also, the parasite growth, % of control (lower = inhibition) in [7] was 33.3%. In assay [8], this molecule registered a growth, % of control of 13.6%. In addition, the cell viability, % of control (lower = more cytotoxic) in [9] was found to be 153%. In assay [10], this molecule returned a viability (% of control) of 13.2%. The Potency entry in assay [11] and in [12] was “inactive” in each case. Besides, the Potency was 11.8 µM (active) in [13], 14.8 µM (active) in assay [14] and 23.5 µM (active) in assay [15].
On to `COc1cc2nccc(Oc3ccc(NC(=O)NC4CC4)c(Cl)c3)c2cc1C(N)=O`, for which the max response in [1] was -10.8% (inactive). In addition, the remaining parasite growth % (stronger effect = lower value) in [2] came out at 63.1%. In addition, the activity, percent of control in assay [3] came to 67.5%. In [4], the remaining proliferation (% of control), lower = more inhibition was 30.9%. The molecule further displayed a parasite growth, % of DMSO control in [5] of 17.7%. Further, the parasite growth remaining, % of DMSO control (lower = more inhibition) in assay [6] came to 70.8%. The molecule also gave a parasite growth, % of control (lower = inhibition) in assay [7] of 30.6%. The molecule further showed a growth, % of control in assay [8] of 19.2%. In assay [9], the cell viability, % of control (lower = more cytotoxic) is 10.1%. For the same molecule, the viability (% of control) in assay [10] stood at 5.43%. Further, the Potency entry in assay [11] and in [12] was “inactive” throughout. In addition, the figures for the Potency in [13], in assay [14] and in [15] were 0.833 µM (active), 1.05 µM (active) and 0.469 µM (active), respectively.
Consider `CC(C)C[C@H](NC(=O)[C@@H](O)[C@H](N)Cc1ccccc1)C(=O)O`, for which, in assay [16], the result was inactive. Moreover, the max response in assay [1] was -20.9% (inactive) and 9.59% (inactive). In assay [2], this molecule showed a remaining parasite growth % (stronger effect = lower value) of 2.82%. Besides, the activity, percent of control in [3] was 6.99%. In addition, the remaining proliferation (% of control), lower = more inhibition in [4] turned out to be 5.96%. In [5], this molecule displayed a parasite growth, % of DMSO control of 7.87%. In assay [6], this molecule showed a parasite growth remaining, % of DMSO control (lower = more inhibition) of 10.1%. Besides, the parasite growth, % of control (lower = inhibition) in assay [7] came out at 16%. Also, the cell viability, % of control (lower = more cytotoxic) in [9] came out at 103%. For the same molecule, the viability (% of control) in assay [10] was 38.3%. Besides, the Potency result in assay [11] and in assay [12] was “inactive” throughout. In addition, the Potency in [13] was 23.5 µM (active); in assay [14], 26.4 µM (active).
On to `COc1cccc2cc(-c3nc(C4CCC(C(=O)O)CC4)n4ncnc(N)c34)[nH]c12` (stereo unspecified), for which the max response in assay [1] was -10.8% (inactive). In [2], the remaining parasite growth % (stronger effect = lower value) came to 64.8%. Also, in [3], the activity, percent of control amounted to 53.2%. The parasite growth, % of DMSO control in [5] is 13.9%. In [7], this molecule came in with a parasite growth, % of control (lower = inhibition) of 28.6%. In assay [8], this molecule yielded a growth, % of control of 9.36%. The cell viability, % of control (lower = more cytotoxic) in assay [9] is 5.49%. In assay [10], this molecule showed a viability (% of control) of 21%. Besides, the Potency entry in [11] and in assay [12] was “inactive” each time. Also, the values for the Potency in assay [13], in assay [14] and in assay [15] were 0.833 µM (active), 0.662 µM (active) and 0.526 µM (active), respectively.
As to `CCCc1nn(C)c2c(=O)[nH]c(-c3cc(S(=O)(=O)N4CCN(C)CC4)ccc3OCC)nc12`, the max response in [1] was 18.4% (inactive). Further, the remaining parasite growth % (stronger effect = lower value) in [2] stood at 98.3%. Besides, in assay [3], the activity, percent of control is 102%. The same molecule registered a remaining proliferation (% of control), lower = more inhibition in [4] of 61.6%. Moreover, the parasite growth, % of DMSO control in [5] was 21.3%. Further, the parasite growth, % of control (lower = inhibition) in assay [7] came to 51.4%. The same molecule returned a growth, % of control in assay [8] of 24.6%. In addition, the cell viability, % of control (lower = more cytotoxic) in [9] came out at 91.7%. This molecule also registered a viability (% of control) in assay [10] of 81.8%. Also, the Potency entry in [11] and in assay [12] was “inactive” each time. Further, the Potency was 14.8 µM (active) in assay [13] and 13.2 µM (active) in assay [14].
For `Cc1c(C)c2c(c(C)c1O)CCC(C)(COc1ccc(CC3SC(=O)NC3=O)cc1)O2` (stereo unspecified), the max response in assay [1] was 13.5% (inactive) and 17.4% (inactive); in [17] it was -10.3% (inactive). In assay [2], this molecule displayed a remaining parasite growth % (stronger effect = lower value) of 93.1%. The activity, percent of control in assay [3] worked out at 80%. Besides, in assay [4], the remaining proliferation (% of control), lower = more inhibition was 46.8%. This molecule also gave a parasite growth, % of DMSO control in assay [5] of 35.4%. In [6], the parasite growth remaining, % of DMSO control (lower = more inhibition) is 83.4%. In [7], this molecule showed a parasite growth, % of control (lower = inhibition) of 43.6%. The same molecule gave a growth, % of control in assay [8] of 62.4%. In addition, in [9], the cell viability, % of control (lower = more cytotoxic) came to 31.1%. In assay [10], this molecule registered a viability (% of control) of 91.7%. The Potency entry in [11], in assay [12], in assay [13], in [14] and in [15] was “inactive” throughout.
